Measured values from ChEMBL document CHEMBL1961873, “Compounds: GSK PKIS; Assays: Nanosyn kinase panel” (2012).

Assays:
[1] = molecular target: RAF proto-oncogene serine/threonine-protein kinase (Homo sapiens) (UniProt P04049); details: at 1 µM;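 further: values are the mean percent inhibition of CRAF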
[2] = molecular target: T1, Interleukin-1 receptor-associated kinase 4 (Homo sapiens) (UniProt Q9NWZ3); details: at 0.1 µM
T1 sequence (whole entry): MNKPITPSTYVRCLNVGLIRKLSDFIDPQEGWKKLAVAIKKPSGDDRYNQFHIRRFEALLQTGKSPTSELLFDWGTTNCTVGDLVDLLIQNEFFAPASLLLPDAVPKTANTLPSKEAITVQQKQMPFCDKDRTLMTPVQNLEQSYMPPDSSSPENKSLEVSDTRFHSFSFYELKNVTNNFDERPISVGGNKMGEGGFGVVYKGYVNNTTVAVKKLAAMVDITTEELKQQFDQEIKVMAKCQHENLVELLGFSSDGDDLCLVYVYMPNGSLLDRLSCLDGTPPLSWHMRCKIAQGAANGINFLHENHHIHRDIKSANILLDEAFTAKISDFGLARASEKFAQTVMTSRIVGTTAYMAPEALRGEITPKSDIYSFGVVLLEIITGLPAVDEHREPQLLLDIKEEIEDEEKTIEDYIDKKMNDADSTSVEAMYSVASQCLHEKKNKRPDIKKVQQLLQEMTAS

[3] = molecular target: T1, Interleukin-1 receptor-associated kinase 4 (Homo sapiens); details: at 1 µM
[4] = molecular target: Leucine-rich repeat serine/threonine-protein kinase 2 (Homo sapiens) (UniProt Q5S007); details: at 0.1 µM
Leucine-rich repeat serine/threonine-protein kinase 2 (Homo sapiens), sequence (Q5S007 whole entry): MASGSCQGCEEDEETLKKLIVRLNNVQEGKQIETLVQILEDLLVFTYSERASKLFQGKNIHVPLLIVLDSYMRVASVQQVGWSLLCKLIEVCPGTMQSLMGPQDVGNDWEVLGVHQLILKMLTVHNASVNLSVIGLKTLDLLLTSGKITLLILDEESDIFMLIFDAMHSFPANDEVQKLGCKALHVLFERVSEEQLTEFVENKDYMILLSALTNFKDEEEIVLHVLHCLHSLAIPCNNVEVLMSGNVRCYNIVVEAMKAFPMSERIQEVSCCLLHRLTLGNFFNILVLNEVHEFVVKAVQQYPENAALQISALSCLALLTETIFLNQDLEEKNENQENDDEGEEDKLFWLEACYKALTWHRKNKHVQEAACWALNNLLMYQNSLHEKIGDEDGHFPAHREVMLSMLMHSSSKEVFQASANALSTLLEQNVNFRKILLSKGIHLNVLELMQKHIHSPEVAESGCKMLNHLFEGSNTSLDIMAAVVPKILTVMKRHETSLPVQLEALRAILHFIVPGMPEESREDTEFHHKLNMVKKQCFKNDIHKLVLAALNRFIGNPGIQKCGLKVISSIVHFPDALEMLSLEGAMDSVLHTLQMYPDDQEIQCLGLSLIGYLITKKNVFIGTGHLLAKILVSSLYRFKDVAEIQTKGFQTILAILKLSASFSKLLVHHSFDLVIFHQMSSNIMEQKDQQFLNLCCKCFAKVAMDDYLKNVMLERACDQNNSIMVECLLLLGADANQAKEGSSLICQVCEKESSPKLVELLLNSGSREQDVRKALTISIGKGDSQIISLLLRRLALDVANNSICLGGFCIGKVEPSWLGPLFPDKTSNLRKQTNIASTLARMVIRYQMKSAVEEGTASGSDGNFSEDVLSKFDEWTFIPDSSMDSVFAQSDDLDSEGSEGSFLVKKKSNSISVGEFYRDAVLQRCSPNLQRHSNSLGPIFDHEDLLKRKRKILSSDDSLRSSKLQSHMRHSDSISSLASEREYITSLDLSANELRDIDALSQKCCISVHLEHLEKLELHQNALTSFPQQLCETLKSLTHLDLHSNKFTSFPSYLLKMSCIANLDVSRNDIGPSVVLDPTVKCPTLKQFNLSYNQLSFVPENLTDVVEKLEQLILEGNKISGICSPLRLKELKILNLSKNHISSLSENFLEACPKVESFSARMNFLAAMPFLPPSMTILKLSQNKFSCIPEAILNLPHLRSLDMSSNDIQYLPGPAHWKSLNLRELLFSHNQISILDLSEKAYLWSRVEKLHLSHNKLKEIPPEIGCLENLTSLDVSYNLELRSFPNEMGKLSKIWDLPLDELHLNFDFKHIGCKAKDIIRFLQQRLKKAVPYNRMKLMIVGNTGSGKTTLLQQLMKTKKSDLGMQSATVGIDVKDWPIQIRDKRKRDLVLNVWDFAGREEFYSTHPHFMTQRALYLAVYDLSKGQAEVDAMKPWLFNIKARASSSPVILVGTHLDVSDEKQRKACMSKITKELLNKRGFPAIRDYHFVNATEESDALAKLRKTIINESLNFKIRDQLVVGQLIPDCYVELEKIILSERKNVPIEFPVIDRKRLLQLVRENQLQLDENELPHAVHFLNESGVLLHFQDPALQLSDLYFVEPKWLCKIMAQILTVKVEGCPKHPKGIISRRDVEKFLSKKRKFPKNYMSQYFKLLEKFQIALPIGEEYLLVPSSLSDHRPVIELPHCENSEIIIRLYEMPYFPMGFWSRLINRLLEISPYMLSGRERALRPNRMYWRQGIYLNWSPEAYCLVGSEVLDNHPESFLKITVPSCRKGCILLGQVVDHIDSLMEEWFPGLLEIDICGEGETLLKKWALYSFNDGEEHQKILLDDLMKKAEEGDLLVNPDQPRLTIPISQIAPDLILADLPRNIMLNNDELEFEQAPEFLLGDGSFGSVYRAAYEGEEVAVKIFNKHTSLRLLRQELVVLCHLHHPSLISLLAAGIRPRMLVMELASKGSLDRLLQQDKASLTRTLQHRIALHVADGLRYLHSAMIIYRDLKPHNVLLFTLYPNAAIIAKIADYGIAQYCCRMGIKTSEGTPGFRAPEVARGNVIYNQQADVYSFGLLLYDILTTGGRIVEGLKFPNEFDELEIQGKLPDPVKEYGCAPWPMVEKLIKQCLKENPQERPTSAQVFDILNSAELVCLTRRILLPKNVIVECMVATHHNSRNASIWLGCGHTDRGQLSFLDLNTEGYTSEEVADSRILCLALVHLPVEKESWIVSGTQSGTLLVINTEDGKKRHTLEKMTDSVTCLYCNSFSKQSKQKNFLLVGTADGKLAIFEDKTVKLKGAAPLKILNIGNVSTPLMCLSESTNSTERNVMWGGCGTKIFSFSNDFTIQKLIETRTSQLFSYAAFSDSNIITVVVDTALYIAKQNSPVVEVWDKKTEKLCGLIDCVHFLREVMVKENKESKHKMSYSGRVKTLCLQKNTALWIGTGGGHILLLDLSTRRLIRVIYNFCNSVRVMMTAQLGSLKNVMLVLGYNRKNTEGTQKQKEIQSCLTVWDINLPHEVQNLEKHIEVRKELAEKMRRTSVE

[5] = molecular target: Leucine-rich repeat serine/threonine-protein kinase 2 (Homo sapiens) (UniProt Q5S007); details: at 1 µM
[6] = tested on: Leucine-rich repeat serine/threonine-protein kinase 2 (Homo sapiens), Q5S007 [G2019S]; details: at 0.1 µM
Leucine-rich repeat serine/threonine-protein kinase 2 (Homo sapiens), Q5S007 [G2019S], sequence (Q5S007 whole entry G2019S): as the sequence (Q5S007 whole entry) above, with G2019S counted along it

[7] = tested on: Leucine-rich repeat serine/threonine-protein kinase 2 (Homo sapiens), Q5S007 [G2019S]; details: at 1 µM

RAF proto-oncogene serine/threonine-protein kinase (Homo sapiens), sequence (P04049 whole entry): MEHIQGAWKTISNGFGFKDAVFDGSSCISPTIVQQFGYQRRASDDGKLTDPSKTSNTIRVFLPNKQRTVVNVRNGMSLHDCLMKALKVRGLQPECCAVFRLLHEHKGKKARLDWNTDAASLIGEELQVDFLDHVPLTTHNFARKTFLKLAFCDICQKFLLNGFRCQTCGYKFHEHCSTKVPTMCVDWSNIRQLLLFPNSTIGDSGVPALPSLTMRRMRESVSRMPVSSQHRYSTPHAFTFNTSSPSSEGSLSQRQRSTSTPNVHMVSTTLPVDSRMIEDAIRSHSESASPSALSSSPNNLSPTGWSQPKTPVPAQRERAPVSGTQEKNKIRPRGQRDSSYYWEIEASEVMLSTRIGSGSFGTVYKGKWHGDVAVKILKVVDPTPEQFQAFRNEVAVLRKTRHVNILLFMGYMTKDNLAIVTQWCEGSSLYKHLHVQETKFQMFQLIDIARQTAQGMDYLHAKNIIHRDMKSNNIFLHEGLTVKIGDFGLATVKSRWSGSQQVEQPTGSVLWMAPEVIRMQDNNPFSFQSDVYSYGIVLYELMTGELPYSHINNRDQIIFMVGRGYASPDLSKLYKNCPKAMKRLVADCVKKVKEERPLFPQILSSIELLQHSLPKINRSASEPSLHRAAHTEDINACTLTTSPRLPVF

Row | Structure (SMILES) | inhibition [1] [%] | inhibition [2] [%] | inhibition [3] [%] | inhibition [4] [%] | inhibition [5] [%] | inhibition [6] [%] | inhibition [7] [%]
1 | Oc1cccc(-c2nc(-c3ccccc3)[nH]c2-c2ccncc2)c1 | 12.2 | -4.12 | 2.23 | 4.13 | 8.56 | 4.27 | 8.9
2 | Nc1nccc(C#Cc2cncnc2Nc2ccc(OCc3cccc(F)c3)c(Cl)c2)n1 | -0.28 | 0.44 | 2.48 | 7.72 | 11.1 | 8.54 | 14
3 | CCn1c(-c2nonc2N)nc2c(C#CC(C)(C)O)nc(OCCNC)cc21 | 0.54 | 2.16 | 3.06 | -2.14 | 0.49 | -0.46 | 2.51
4 | Cc1ccc(Nc2ccnc(Nc3cccc(C(N)=O)c3)n2)cc1O | 4.38 | -2.94 | 6.55 | 0.74 | 9.44 | 2.08 | 26.1
5 | Nc1nccc(-c2c(-c3ccc(F)cc3)nn3cc(C(F)(F)F)ccc23)n1 | -7.59 | 0.57 | 0.46 | 6.4 | 7.9 | 6.54 | 5.03
6 | c1ccc(Cc2nc3ccc(Nc4ncnc5ccccc45)cc3[nH]2)cc1 | 8.44 | -1.86 | 1.52 | 0.2 | 4.18 | 3.52 | 9.17
7 | COc1cccc(-n2nc(C)c3c(N/N=C(\C)c4ccncc4)ncnc32)c1 | -2.83 | -0.08 | 0.93 | 2.29 | 4.69 | 2.88 | 4.64
8 | C[C@@H](Oc1cc(-n2cnc3ccc(OCC4CCN(C)CC4)cc32)sc1C(N)=O)c1ccccc1C(F)(F)F | 1.99 | 0.42 | 9.77 | 6.53 | 26.4 | 7.39 | 31
9 | Nc1ccc(C#Cc2cncnc2Nc2ccc(OCc3cccc(F)c3)c(Cl)c2)cc1 | -1.01 | 0.78 | 1.25 | 2.69 | 2.94 | 3.21 | 3.62
10 | COc1cc(/C=N/Nc2ncnc3c2cnn3C(C)C)ccc1O | 1.93 | 1.12 | 2.71 | 2.81 | 7.64 | 4.77 | 19.1
11 | COc1cccc(-n2ncc3c(N/N=C/c4ccc(S(C)(=O)=O)cc4)ncnc32)c1 | -5.96 | -3.29 | 1.12 | -1.93 | -1.56 | 2.72 | 6.75
12 | COC(=O)c1ccc2c(c1)C(=Cc1cc(Br)c(O)c(Br)c1)C(=O)N2 | 42 | 1.11 | 2.79 | 29.1 | 88.5 | 58.3 | 91.7
13 | Cc1ccc2c(-c3ccnc(Nc4ccc5c(c4)OCCO5)n3)c(-c3ccc(C(F)(F)F)cc3)nn2n1 | 1.48 | -0.63 | -0.5 | 2.01 | 2.22 | 2.87 | 3.58
14 | N#Cc1cccc(Nc2nccc(-c3cnn4ncccc34)n2)c1 | 0.47 | 4.11 | 15.1 | 4.57 | 19.8 | 7.72 | 40.4
15 | NS(=O)(=O)c1ccc(Nc2cc(-c3cccc(O)c3)n[nH]2)cc1 | -1.78 | 0.88 | 2.85 | 6.39 | 12.4 | 6.39 | 17.1
16 | O=C(Nc1ccc(Oc2ccc3[nH]c(NC(=O)c4ccco4)nc3c2)cc1)Nc1cc(C(F)(F)F)ccc1F | 39.9 | -2.35 | 0.94 | 15.7 | 15.8 | 9.87 | 51.6
17 | NC(=O)c1sc(-n2cnc3ccccc32)cc1OCc1ccccc1Br | -0.55 | 1.39 | 2.57 | 1.66 | 10.8 | 4.94 | 19.3

Row | Structure (SMILES) | inhibition [1] [%] | inhibition [2] [%] | inhibition [3] [%] | inhibition [4] [%] | inhibition [5] [%] | inhibition [6] [%] | inhibition [7] [%]
18 | CCCN1CCCC(c2ccc(Nc3nc(Nc4cc(F)ccc4C(N)=O)c4cc[nH]c4n3)c(OC)c2)C1 (stereo unspecified) | -4.64 | 3.05 | 3.34 | 86.9 | 88.3 | 80.5 | 83.5
19 | CCS(=O)(=O)c1ccc(OC)c(Nc2ncc(-c3cccc(OC)c3)o2)c1 | -3.45 | -4.04 | 2.08 | 5.57 | 20.2 | 7.7 | 42.6
20 | NC(=O)c1cccc(Nc2nccc(Nc3cccc(F)c3)n2)c1 | -1.43 | 0.1 | 2.52 | -0.11 | 10 | 1.9 | 18.2
21 | FC(F)(F)c1ccc(-c2nn3ncccc3c2-c2ccnc(Nc3ccc4c(c3)OCCO4)n2)cc1 | -0.8 | 5.37 | 1.44 | 4.63 | 8.46 | 6.21 | 10.1
22 | Cc1nc(-c2ccccc2)n2nc(NCCCN3CCOCC3)ncc12 | 3.81 | 1.72 | 1.58 | 0.1 | 5.23 | 2.23 | 6.32
23 | Cc1cc(O)cc(C)c1/C=C/c1cncc(C(=O)N(C)C)c1 | -5.4 | -1.62 | 2.21 | 4.81 | 7.82 | 3.29 | 7.6
24 | O=C1Nc2ccccc2/C1=C/Nc1ccc2[nH]c(=O)[nH]c2c1 | -0.47 | 2.93 | 2.88 | 3.06 | 14.1 | 6.22 | 35
25 | CCOc1nccc2c1nc(-c1nonc1N)n2CC | 1.42 | -2.37 | 1.89 | 3.98 | 8.96 | 5.55 | 11.8
26 | CN(C)CCCn1c(-c2nonc2N)nc2cnccc21 | 1.81 | 4.22 | 1.99 | 3.63 | 2.14 | 2.04 | 2.51
27 | COc1cc2ncnc(Nc3ccc(C)c(O)c3)c2cc1OC | -1.36 | 4.09 | 2.62 | 1.75 | 8.77 | 4.67 | 18.3
28 | COc1cc2ncnc(Nc3ccc4c(cnn4Cc4ccccc4)c3)c2cc1OC | -1.93 | 0.58 | 1.32 | 3.78 | 14.3 | 6.86 | 13.8
29 | Cc1ccc2c(-c3ccnc(Nc4cccc(C(F)(F)F)c4)n3)c(-c3ccccc3)nn2n1 | 3.34 | 2.03 | 2.78 | 1.87 | 7.47 | 2.59 | 4.94
30 | COC(=O)Nc1nc2cc(Oc3ccc(NC(=O)Nc4cccc(Br)c4)cc3)ccc2[nH]1 | 44.2 | 1.75 | 1.23 | 8.94 | 13.4 | 4.67 | 10.5
31 | NS(=O)(=O)c1ccc(NC=C2C(=O)Nc3ccc4ncsc4c32)cc1 | -1.97 | 0.1 | 4.43 | 23.9 | 78.8 | 48.8 | 59.7
32 | Cc1cc(Cl)cc2c1NC(=O)C2=NNc1ccc(S(N)(=O)=O)cc1 | 3.57 | 3.1 | 1.43 | 0.71 | 2.23 | 1.78 | 4.5
33 | CCn1c(-c2nonc2N)nc2ccc(F)cc21 | 0.22 | 1.39 | 2.93 | 4.04 | 8.92 | 4.92 | 4.42
